SENP6 block: SENP6 protease inhibitors, primary screen, biochemical, luminescence, uHTS; 330,000 compounds, 1.8% hits; Sentrin-specific protease 6 (Homo sapiens), Q9GZR1; Recombinant SENP6 catalytic domain, aminoluciferin luminescence; inhibition, % at 10 µM;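 active = inhibition above about 50% at the single tested dose, limit read from the data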
Target sequence (Q9GZR1 628-1112 limits assumed): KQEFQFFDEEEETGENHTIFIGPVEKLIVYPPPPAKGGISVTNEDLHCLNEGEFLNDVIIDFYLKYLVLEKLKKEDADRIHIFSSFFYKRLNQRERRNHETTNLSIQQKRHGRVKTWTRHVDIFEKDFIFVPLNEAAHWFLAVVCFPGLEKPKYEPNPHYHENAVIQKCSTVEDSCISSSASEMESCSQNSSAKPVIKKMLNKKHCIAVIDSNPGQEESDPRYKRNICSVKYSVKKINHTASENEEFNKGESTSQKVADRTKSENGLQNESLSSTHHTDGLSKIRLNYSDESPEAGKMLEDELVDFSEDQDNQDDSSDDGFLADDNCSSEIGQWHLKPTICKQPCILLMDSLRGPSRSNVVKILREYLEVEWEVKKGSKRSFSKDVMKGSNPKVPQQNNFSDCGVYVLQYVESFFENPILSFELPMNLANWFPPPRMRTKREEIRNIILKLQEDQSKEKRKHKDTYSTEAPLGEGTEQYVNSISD
SENP8 block-1: human SENP8 protease inhibitors, primary screen, biochemical, fluorescence, Nedd8 protein substrate, uHTS; Sentrin-specific protease 8 (Homo sapiens), Q96LD8; recombinant SENP8; inhibition, % at 20 µM; 360,000 compounds, 0.64% hits; AID 602440, 2012; in the data active = inhibition mostly above about 40%, no sharp cut-off; inactive = mostly below about 27%
Target sequence (Q96LD8 whole entry, looked up): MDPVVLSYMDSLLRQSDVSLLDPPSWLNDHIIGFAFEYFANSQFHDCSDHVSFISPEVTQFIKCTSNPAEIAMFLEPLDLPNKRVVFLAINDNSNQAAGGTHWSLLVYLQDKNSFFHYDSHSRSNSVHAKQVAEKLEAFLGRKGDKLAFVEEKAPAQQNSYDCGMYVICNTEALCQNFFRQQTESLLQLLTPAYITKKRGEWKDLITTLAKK
SENP7 block: SENP7 protease inhibitors, primary screen, biochemical, luminescence, uHTS. AID 434973, 2010. inhibition, % at 5 µM. Sentrin-specific protease 7 (Homo sapiens), Q9BQF6. recombinant SENP7, Z-RLRGG-aminoluciferin luminescence, 40 min. 330,000 compounds, 1.5% hits;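 active = inhibition above about 50% at the single test dose, limit read from the data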
SENP8 block-2: SENP8 protease inhibitors, primary screen, biochemical, luminescence. purified SENP8, Z-RLRGG-aminoluciferin cleavage. 330,000 compounds, 1.2% hits. inhibition, % at 10 µM; in the data active = inhibition above about 50%
HSP90 refold inh: HSP90 inhibitors, primary screen, cell lysate, luminescence. Heat shock protein HSP 90 (rabbit reticulocyte lysate; luciferase refolding). Rabbit reticulocyte lysate, luciferase refolding luminescence, 3 h. inhibition, % at 5.6 µM. 290,000 compounds, 0.91% hits. AID 1789, 2009;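 active = inhibition above the screen-wide mean plus 3 SD, computed separately per campaign, cut at about 16% in these data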;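 note: inhibitors lower the luminescence because luciferase stays unfolded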
SENP8 conf: human SENP8 protease inhibitors, confirmation, biochemical, Nedd8 protein substrate, single concentration | shares compounds with SENP8 block-1 | purified SENP8, Nedd8-AMC/pro-Nedd8 cleavage fluorescence, 30 min | inhibition, % at 25 µM | 1,400 compounds, 15% hits; in the data active = inhibition mostly above about 39%, no sharp cut-off; inactive = mostly below about 34%
Each line names hits and unclear results; the compound was inactive in the other large screens (follow-up assays come after a bar, where shown). Sampled rows, rich in hits. Any-hit rate of the full collection: about 2.8%.

O=[N+]([O-])c1cc(S(=O)(=O)N2CCCC2)ccc1N/N=C/c1ccncc1	SENP8 block-1 47 | SENP8 conf inactive
COc1ccc([C@@H]2[C@H]3CN(C(C)=O)CC=C3C(C#N)=C(N)C2(C#N)C#N)c2ccccc12	none (no result: SENP6 block, SENP7 block, SENP8 block-2)
CC(C)[C@H](Nc1ccc(C(F)(F)F)cc1[N+](=O)[O-])C(=O)O	SENP8 block-1 41 | SENP8 conf inactive
O=C(CCCCCNC(=O)N1CCn2c1nc1ccccc12)N[C@@H](Cc1ccccc1)C(=O)O	SENP8 block-1 47 | SENP8 conf inactive
COc1ccc(CNC(=O)Cn2ccc(N)nc2=O)cc1	SENP8 block-1 45.3 (no result: HSP90 refold inh) | SENP8 conf inactive
O=S(=O)(c1ccc(Br)s1)N1CCN(Cc2ccc3c(c2)OCO3)CC1	none
COc1ccc(NC(C)C(=O)N/N=C/c2ccccc2OCc2ccc(Br)cc2)cc1 (stereo not given)	none
COC(=O)c1sc(N2C(=O)C(=O)/C(=C(/O)c3ccc(C)cc3)C2c2ccco2)nc1C (stereo not given)	none (no result: SENP8 block-1)
CC1CCCCC1NC(=O)CSc1ncnc2sccc12 (stereo not given)	none (no result: SENP6 block, SENP7 block, SENP8 block-2, HSP90 refold inh)
O=C(NCCNc1ccc([N+](=O)[O-])cc1C(F)(F)F)c1ccccc1F	SENP8 block-1 44 | SENP8 conf inactive
CCOC(=O)c1cnc2c(N=Nc3cccc(Cl)c3)c(N)nn2c1N	none (no result: SENP6 block, SENP8 block-1, SENP7 block, SENP8 block-2)
Nc1nc(NCCOCCO)nc(NC2CCCCC2)c1[N+](=O)[O-]	SENP8 block-1 47 | SENP8 conf inactive
O=C(CSC1=NNC(c2ccccn2)S1)Nc1ccccc1 (stereo not given)	SENP8 block-1 48 | SENP8 conf inactive
Cc1ccc(NC(=O)CCSc2nnc(C)o2)cc1	none
O=S(=O)(c1ccc(NC(=S)Nc2ccc3c(c2)OCO3)cc1)N1CCOCC1	SENP8 block-1 44 | SENP8 conf inactive
CCOC(=O)Cc1nnc(-c2ccccc2)o1	none
CN1CCN(c2cc(-c3cc(O)c4ncccc4c3)ccn2)CC1	SENP8 block-1 52 (no result: HSP90 refold inh) | SENP8 conf 48
C[C@H]1CN([C@@H](C)CO)C(=O)CCCn2nncc2CO[C@H]1CN(C)S(=O)(=O)c1ccccc1	none (no result: SENP6 block, SENP7 block, SENP8 block-2, HSP90 refold inh)
CCC(=O)N1CCN(C(C)=O)C1c1ccccc1 (stereo not given)	none
Cc1cc(/C=N/O)c(C)n1-c1ccccc1	none
CCOc1ccc(C(c2c(C)[nH][nH]c2=O)c2c(C)[nH][nH]c2=O)cc1OC	SENP8 block-1 54 | SENP8 conf inactive
Cc1cccc(-n2nc3c(c2NC(=O)c2ccc(Br)o2)CSC3)c1	none
NC(=O)C1CCN(C2=C(NS(=O)(=O)c3ccccc3)C(=O)c3ccccc3C2=O)CC1	none
O=C(CN(C1CCCCC1)S(=O)(=O)c1ccc(F)cc1)NCC1CCCO1 (stereo not given)	SENP8 block-1 46 (no result: SENP6 block, SENP7 block, SENP8 block-2, HSP90 refold inh) | SENP8 conf inactive
COc1ccc(-c2nc[nH]c2[N+](=O)[O-])cc1	SENP8 block-1 49 | SENP8 conf inactive
O=C(Nc1c(-c2ccccc2)[nH][nH]c1=O)c1cnccn1	SENP8 block-1 40 (no result: SENP6 block, SENP7 block, SENP8 block-2, HSP90 refold inh) | SENP8 conf inactive
CCN(CC)c1ccc(/C=C(\C#N)C(N)=O)cc1	none (no result: SENP6 block, SENP7 block, SENP8 block-2)
COc1cc(NCCCCCCN)c2ncccc2c1OC	SENP8 block-1 72 (no result: SENP6 block, SENP7 block, SENP8 block-2, HSP90 refold inh) | SENP8 conf 96
CC(=O)Nc1cc2c(cc1[N+](=O)[O-])OCCO2	none
NS(=O)(=O)c1ccc(N/N=C/c2cn(-c3ccccc3)nc2-c2ccccc2)c([N+](=O)[O-])c1	SENP8 block-1 54 | SENP8 conf inactive
CCN(CC)S(=O)(=O)c1ccc(N/N=C/c2ccccc2OCC(=O)O)c([N+](=O)[O-])c1	SENP8 block-1 51.1 | SENP8 conf inactive
COc1ccc(S(=O)(=O)NC2CC3CCC2C3)cc1Br (stereo not given)	none
CC(=O)Nc1ccc(S(=O)(=O)NCCSc2ccccn2)cc1	none
CCCc1nc2ccccc2n1CCOc1ccccc1	SENP8 block-1 42 | SENP8 conf inactive
O=C(CC1(O)C(=O)Nc2ccccc21)c1ccccc1 (stereo not given)	none
COC/C=C/C1=CC2=CC(=O)C(C)(OC(=O)c3cnc4ccccc4n3)C(=O)C2=CN1Cc1ccccc1 (stereo not given)	SENP8 block-1 45 (no result: HSP90 refold inh) | SENP8 conf inactive
O=C(Nc1nccs1)c1cccc(S(=O)(=O)N2CCOCC2)c1	none
O=C(O)c1cc([N+](=O)[O-])ccc1N1CCCCC1	SENP8 block-1 42 | SENP8 conf inactive
Cc1noc2ncnc(N3CCN(c4ccc(F)cc4)CC3)c12	none
O=C1Cc2ccccc2C(=O)N1c1ccc(F)cc1Cl	SENP8 block-1 72 | SENP8 conf 50
NS(=O)(=O)c1ccc(CCNC(=O)COC(=O)c2ccc([N+](=O)[O-])o2)cc1	SENP8 block-1 47 (no result: HSP90 refold inh) | SENP8 conf 89
CC(C)OC(=O)CSc1nnc(-c2ccccn2)n1-c1ccccc1	SENP8 block-1 45 | SENP8 conf inactive
CC(C)c1noc2ncc(C(=O)c3cc(Cl)cc(Cl)c3O)cc12	SENP8 block-1 46 | SENP8 conf inactive
COC(=O)C1SCCN1S(=O)(=O)c1ccc(Cl)cc1 (stereo not given)	SENP8 block-1 42.2 (no result: HSP90 refold inh) | SENP8 conf inactive
CC(C)C#Cc1cnc2c(c1)C(=O)N([C@H](C)CO)C[C@@H](C)[C@H](CN(C)C(=O)Nc1ccccc1F)O2	none (no result: SENP6 block, SENP7 block, SENP8 block-2, HSP90 refold inh)
COc1ccc(C2=NN(CN3C(=O)C(=O)c4ccccc43)C(c3ccc(C)cc3)C2)cc1 (stereo not given)	none
O=C(CCCCn1c(=O)c2ccccc2n(Cc2ccccc2F)c1=O)NC1CCN(Cc2ccccc2)CC1	SENP8 block-1 40 | SENP8 conf inactive
CCCC(=O)OCCNc1cc(SCc2ccco2)c2nonc2c1[N+](=O)[O-]	SENP8 block-1 61.5 | SENP8 conf inactive
CCCn1c(N)c(C(=O)CN2CCN(S(=O)(=O)c3cccc(Cl)c3)CC2)c(=O)[nH]c1=O	none (no result: HSP90 refold inh)
CCc1nnc(NC(=O)CN2C(=O)c3ccccc3C2=O)s1	none
Nc1nonc1OCCN1CCN(c2ccc([N+](=O)[O-])c3cccnc23)CC1	SENP8 block-1 47.4 | SENP8 conf inactive
COc1cccc(/C=C/C(=O)OCC(=O)NC2CCCC2)c1	none (no result: SENP6 block, SENP7 block, SENP8 block-2, HSP90 refold inh)
Cc1cc(C(=O)N/N=C/c2ccc(N(C)C)cc2)c2ccccc2n1	none
Cc1ccc(C)c(NC(=S)/C(=C(\[O-])c2ccc(Cl)s2)[n+]2ccccc2)c1	SENP8 block-1 69 | SENP8 conf inactive
CN1CCC(=NNC(=O)C(=O)NC2CCCC2)CC1	SENP8 block-1 40 | SENP8 conf inactive
O=C(Cn1cnc2ccccc2c1=O)Nc1nnc(SCc2ccccc2)s1	SENP8 block-1 42 | SENP8 conf inactive

Screening data deposited in PubChem BioAssay by several laboratories.
